40 compounds from PubChem BioAssay (EPA / NIEHS) can be followed below.

Active and inactive are the calls of the source. Rule for the calls: active = hit-call score of the fitted dose curve at least 0.9, where 1 is the maximum; inactive = score below 0.9.

Chain of Hepatocyte nuclear factor 6 (Homo sapiens) (Q9UBC0 whole entry, looked up): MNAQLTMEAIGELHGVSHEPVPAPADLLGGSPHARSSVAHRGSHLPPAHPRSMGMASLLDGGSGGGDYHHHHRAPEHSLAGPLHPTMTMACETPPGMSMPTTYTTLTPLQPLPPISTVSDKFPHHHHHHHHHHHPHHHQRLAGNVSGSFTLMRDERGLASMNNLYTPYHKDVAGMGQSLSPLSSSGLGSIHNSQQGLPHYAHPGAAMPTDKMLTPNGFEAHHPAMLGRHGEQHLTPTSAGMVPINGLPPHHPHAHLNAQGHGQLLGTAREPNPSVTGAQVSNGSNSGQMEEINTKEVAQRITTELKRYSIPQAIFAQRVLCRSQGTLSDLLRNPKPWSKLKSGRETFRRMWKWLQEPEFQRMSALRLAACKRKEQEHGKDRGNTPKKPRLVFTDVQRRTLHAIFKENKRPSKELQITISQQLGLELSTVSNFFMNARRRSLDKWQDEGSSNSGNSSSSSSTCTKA

The assay concerns the target Hepatocyte nuclear factor 6 (Homo sapiens) (UniProt Q9UBC0). The experiment in a line: ATG_HNF6_CIS: Attagene CIS-FACTORIAL HepG2 Assay for human Hepatocyte Nuclear Factor 6 (HNF6) (AID 2282952). To be noted: HepG2 Attagene cis-factorial HNF6 reporter transcription; actives raise or lower the signal. As for the experimental part:
ATG_CIS is a cell-based, multiplexed-readout assay that uses HepG2, a human liver cell line, with measurements taken at 24 hours after chemical dosing in a 24-well plate.ATG_HNF6_CIS is one of 52 assay component(s) measured or calculated from the ATG_CIS assay. It is designed to make measurements of mRNA induction, a form of inducible reporter, as detected with fluorescence intensity signals by Reverse transcription polymerase chain reaction (RT-PCR) and Capillary electrophoresis technology.Data from the assay component ATG_HNF6_CIS was analyzed into 1 assay endpoint. This assay endpoint, ATG_HNF6_CIS, was analyzed with bidirectional fitting relative to DMSO as the negative control and baseline of activity. Using a type of inducible reporter, measures of mRNA for gain or loss-of-signal activity can be used to understand the reporter gene at the transcription factor-level as they relate to the gene ONECUT1. Furthermore, this assay endpoint can be referred to as a primary readout, because this assay has produced multiple assay endpoints where this one serves a reporter gene function. To generalize the intended target to other relatable targets, this assay endpoint is annotated to the dna binding intended target family, where the subfamily is homeobox protein.
Human liver HepG2 cells are transiently transfected with multiple reporter transcription units (MRTUs) in 6-well plates using FuGene 6 reagent (Roche; 3 ml FuGene/1 mg DNA). The MRTU constructs are regulated by a cis-regulating element (promoter). […] A major difference between the CIS and TRANS system is that in CIS activities of endogenous TFs are measured, whereas the TRANS assay evaluates changes in activities of exogenous, chimeric NR-Gal4 proteins. […] At the end of 24 hour incubation, total RNA was isolated using TriZol reagent (Invitrogen). The isolated RNA is then reverse-transcribed using oligo(dT) primer and Mo-MLV reverse transcriptase (Invitrogen) with DNAse I (Ambion) treatment for 30 min. The one-tenth of the produced cDNA was amplified by PCR using Taq DNA polymerase (Invitrogen) and two reporter sequence-specific primers. The PCR products were fluorescently labeled by primer extension with 6-arboxyfluorescein (6-FAM) 5'-labeled reporter sequence-specific primer (2 min at 95 C, 20 s at 68 C and 10 min at 72 C) and these products were digested with 5U of HpaI (New England Biolabs) for 2h at 37 C. The fragments were purified using Qiaquick PCR columns (Qiagen), analyzed on an ABI 3130xL genetic analyzer (Applied Biosystems) with peak positions identified by using a set of X-rhodamine (ROX)-labeled MapMarker1000 molecular weight standards (BioVentures). The raw capillary electrophoresis data was processed using Attagraph software (Attagene).
For the compound `CCC(=O)OCc1ccccc1`, the compound was classed as inactive.

As for `CCC/C=C/C=O`, the call was inactive.

Take `O=C1OC2(c3cc(Br)c(O)c(Br)c3Oc3c2cc(Br)c(O)c3Br)c2c(Cl)c(Cl)c(Cl)c(Cl)c21`: the result was inactive.

For `Cc1ccc(C=O)cc1`, the compound was called inactive.

Consider `Cc1cccc(Nc2ccccc2C(=O)O)c1C`, for which the result was inactive.

For `CC1COc2ccccc2N1C(=O)C(Cl)Cl` (stereo not given), the compound was called inactive.

Usually AC50 stands for the concentration giving half of the maximal activity seen. In the case of `O=Nc1ccc(Nc2ccccc2)cc1`, the AC50 is 25.2 µM (active).

On to `O=C(OCc1ccccc1)C(=O)OCc1ccccc1`, for which the result was inactive.

In the case of `NNc1nc(-c2ccc(N)cc2)cs1`, the compound was classed as inactive.

As for `COc1cc2ncnc(Nc3cccc(Cl)c3)c2cc1OC`, the compound was called inactive.

With `O=c1oc(=O)c2cc3c(=O)oc(=O)c3cc12`, the outcome was inactive.

`CN1Cc2c(N)cccc2C(c2ccccc2)C1` (stereo not given): the result was inactive.

As to `CCCC(=O)C(C)=O`, the outcome was inactive.

Take `C=CCOC(=O)CCC1CCCCC1`: the call was inactive.

Regarding `CCCC[n+]1ccccc1`, the compound was called inactive.

Regarding `OCCOc1cccc(OCCO)c1`, the call was inactive.

On to `O=C(O)c1cn(-c2ccc(F)cc2)c2cc(N3CCNCC3)c(F)cc2c1=O`, for which the call was inactive.

On to `O=c1cc(-c2ccccc2)oc2cc(O)cc(O)c12`, for which the compound was classed as inactive.

`CC(=O)C(=O)O`: the result was inactive.

As to `COC(=O)Cc1cccc2ccccc12`, the call was inactive.

On to `CC(C)=CCC/C(C)=C/COC=O`, for which the outcome was inactive.

Turning to `CC(C)(C)c1cc(CCC(=O)NN)cc(C(C)(C)C)c1O`, the compound was classed as inactive.

Consider `CCOC(=S)SSC(=S)OCC`, for which the compound was called inactive.

As for `C=CC(=O)OCCn1c(=O)n(CCOC(=O)C=C)c(=O)n(CCOC(=O)C=C)c1=O`, the compound was classed as inactive.

Regarding `CC(=O)Nc1ccccc1O`, the compound was called inactive.

For the compound `CNCCCC12CCC(c3ccccc31)c1ccccc12`, the call was inactive.

Consider `O=CCCc1ccccc1`, for which the outcome was inactive.

In the case of `NCCCN1CCOCC1`, the call was inactive.

For `C#C[C@]1(O)CC[C@H]2[C@@H]3CCC4=Cc5oncc5C[C@]4(C)[C@H]3CC[C@@]21C`, the AC50 was 60.9 µM (active).

For `Nc1cc([N+](=O)[O-])ccc1Cl`, the result was inactive.

For `Nc1ccc(S(N)(=O)=O)cc1`, the call was inactive.

For the compound `O=c1[nH]c(=O)n([C@H]2CCCO2)cc1F`, the outcome was inactive.

In the case of `CN(C)c1ccc(O)c2c1C[C@H]1C[C@H]3[C@H](N(C)C)C(=O)C(C(N)=O)=C(O)[C@@]3(O)C(=O)C1=C2O`, the result was inactive.

`CC1CCC(C(C)(C)O)CC1` (stereo not given): the call was inactive.

`CCCCCCCCCCN`: the result was inactive.

Take `c1ccc(CCCc2ccccn2)cc1`: the compound was classed as inactive.

As to `CCCCCNCCCCC`, the result was inactive.

On to `O=[N+]([O-])c1ccc(Nc2ccc(Nc3ccccc3)c(S(=O)(=O)O)c2)c([N+](=O)[O-])c1`, for which the compound was called inactive.

As for `Clc1sc(Cl)c(Cl)c1Cl`, the compound was called inactive.

With `Clc1nc(C(Cl)(Cl)Cl)c(Cl)c(Cl)c1Cl`, the AC50 is 49.9 µM (active).
